Assay results reported in PubChem BioAssay (NCATS).
Records with an inconclusive call do not appear. Values without a mark were called inactive. Calls follow the shape of the dose curve; as a rule, active = well fitted inhibition curve with a large enough effect; inconclusive = small, poorly fitted or top-dose-only effect; inactive = flat fitted curve, though single readings scatter.

The molecules below were run on astro (assay: Drug repurposing screens with cells derived from glioblastoma tumor samples (AID 1345199; also: nearly all actives have a fitted effect of over 40% in size)). Conditions: viability, ATP luminescence, 48 h; series mostly up to 45.9 µM; activity, negative = cell killing: at the top concentration.
Description: CD133+ cells were isolated from GBM patient biopsies and cultured as neurospheres. Neurospheres from four patients were used to screen the NCATS pharmaceutical collection (NPC) library of approved drugs and bioactive compounds. […] The neurospheres were incubated with drugs for 48 hours in 1536-well format, then assayed with an ATP content cell viability assay. […] These hits were cherry picked to confirm activity in the four original GBM lines screened plus three other slower growing GMB lines (unable to yield enough cells for a full primary screen). Variable activities of the confirmed primary hits in the different GBM patient lines were observed. The patient line 206 responded to the greatest number of compounds and line 923 responded to the least amount of active compounds.
% is scaled to controls: 0 for no effect and ±100 for the full control effect.

Row | SMILES | activity, negative = cell killing
1 | NCc1ccc(S(N)(=O)=O)cc1 | -9.75% [at 21.2 µM]
2 | CCN(CC)CCOC(=O)C(c1ccccc1)c1ccccc1 | -12.1%
3 | O=C(NCCCN1CCOCC1)c1ccc(Cl)cc1 | -13.7%
4 | O=C(/C=C/c1ccccc1)OCc1ccccc1 | -4.12%
5 | CC(C)(C)C(=O)OCOC(=O)[C@@H]1N2C(=O)[C@@H](NC(=O)[C@H](N)c3ccccc3)[C@H]2SC1(C)C | -3.19% [at 21.2 µM]
6 | CC(=O)Nc1cccc(O)c1 | -17.8%
7 | Cn1c(=O)c2c(ncn2CCO)n(C)c1=O | -14.7%
8 | O=C(NCN1CCOCC1)c1cnccn1 | -0.426%
9 | CCCC(O)C(CC)CO (stereo not given) | -8.99%
10 | Cc1cc(C)c(NC(=O)CN(CC(=O)O)CC(=O)O)c(C)c1Br | -13.9%
11 | OCC(O)CS (stereo not given) | -7.81%
12 | Nc1ccc(S(=O)(=O)c2ccc(N)cc2)cc1 | -5.58%
13 | Cc1ccc(S(=O)(=O)NC(=O)NC2CCCCCCC2)cc1 | -6.67%
14 | Cc1ccc(C(C)C)c(O)c1 | -8.58%
15 | O=C(O)Cc1ccc(CCNS(=O)(=O)c2ccc(Cl)cc2)cc1 | 2.52%
16 | Cc1c(C)c2c(c(C)c1OC(=O)c1cccnc1)CC[C@@](C)(CCC[C@H](C)CCC[C@H](C)CCCC(C)C)O2 | -22%
17 | CN1C[C@@H]2C[C@H]1CN2c1cc2c(cc1F)c(=O)c(C(=O)O)cn2C1CC1 | -5.27%
18 | COc1cc(O)cc(O)c1 | -9.13%
19 | CCCCCC(C)N (stereo not given) | -12.1%
20 | CCc1nnc(NS(=O)(=O)c2ccc(N)cc2)s1 | -16.9%

Row | SMILES | activity, negative = cell killing
21 | C[n+]1ccccc1/C=N/O | -6.47% [at 21.2 µM]
22 | Cc1cc(OI)c(C(C)C)cc1-c1cc(C(C)C)c(OI)cc1C | -8.13%
23 | Cc1cc(C)nc(NS(=O)(=O)c2ccc(N)cc2)n1 | -4.38%
24 | CO[C@@]1(NC(=O)C(C(=O)O)c2ccc(O)cc2)C(=O)N2C(C(=O)O)=C(CSc3nnnn3C)CO[C@@H]21 (stereo not given in full) | -6.39% [at 21.2 µM]
25 | Cc1cc(NC(=O)C2=C(O)c3ccccc3S(=O)(=O)N2C)no1 | -11.7%
26 | CCCCCCCC(=O)OCC(COC(=O)CCCCCCC)OC(=O)CCCCCCC | -11.6%
27 | COC(=O)c1ccc(O)cc1 | -17.1%
28 | CCCCCOC(=O)Nc1nc(=O)n([C@@H]2O[C@H](C)[C@@H](O)[C@H]2O)cc1F | -1.85%
29 | Nc1c2c(nc3c1CCC3)CCCC2 | -8.79%
30 | Cc1ncc(CO)c(CN)c1O | -4.48%
31 | COc1ccc(C(=O)NCc2ccc(OCCN(C)C)cc2)cc1OC | -13.5%
32 | O=c1[nH]cnc2nc[nH]c12 | -17.1%
33 | CC(O)CCCCn1c(=O)c2c(ncn2C)n(C)c1=O (stereo not given) | -12.5%
34 | C=CCNC(N)=S | -0.464%
35 | CCCNC(C)C(=O)Nc1c(C)csc1C(=O)OC (stereo not given) | -11.1% [at 21.2 µM]
36 | O=C(O)[C@@H]1[C@H]2C[C@H]3c4[nH]c5ccccc5c4CCN3C[C@@H]2CC[C@@H]1O | -29.3% [at 21.2 µM]
37 | O=C(O)C(S)C(S)C(=O)O (stereo not given) | -23.1%
38 | CCCCC1(COC(=O)CCC(=O)O)C(=O)N(c2ccccc2)N(c2ccccc2)C1=O | -8.07% [at 21.2 µM]
39 | NC(=O)CCCCC1CCSS1 (stereo not given) | -15.2%
40 | CC(C)CCCC(C)CCCC(C)CCCCC(C)CCCC(C)CCCC(C)C (stereo not given) | -9.27%
